# Source: PubChem BioAssay
# PI4K2A block = PI4K2A (human) kinase inhibition; Q9BTU6; purified PI4K2A, ADP-Glo luminescence, 1 h; active compounds read low; activity change, negative = inhibition, % at 76.9 µM; actives 0.13% (n = 420,000); in the data active = activity change below about -50%; inconclusive = mostly about -30% to -49%;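 also: -100% = wells without enzyme as full effect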
#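 PI4K2A activity was measured by ADP-Glo luminescence: enzyme (4 ug/mL stock) and phosphatidylinositol (1.2 mM stock) in Tris pH 7.5/MgCl2/EGTA/Triton X-100 buffer were reacted with ATP (300 microM stock) for one hour at ambient temperature.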
# Tb PFK inh = blocks T. brucei phosphofructokinase | Potency, µM (doses to about 57.5 µM), inactives show top-dose activity, negative = inhibition, actives largely listed as inhibitors | O15648 | T. brucei PFK, ADP-Glo luminescence | actives 0.17% (n = 330,000);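 also: potency is read from the fitted curve at half-maximal effect; 0% = uninhibited 1x PFK enzyme wells and -100% = no-enzyme wells; nearly all actives have a fitted effect of over 60% in size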
# Target sequence (O15648 whole entry, looked up): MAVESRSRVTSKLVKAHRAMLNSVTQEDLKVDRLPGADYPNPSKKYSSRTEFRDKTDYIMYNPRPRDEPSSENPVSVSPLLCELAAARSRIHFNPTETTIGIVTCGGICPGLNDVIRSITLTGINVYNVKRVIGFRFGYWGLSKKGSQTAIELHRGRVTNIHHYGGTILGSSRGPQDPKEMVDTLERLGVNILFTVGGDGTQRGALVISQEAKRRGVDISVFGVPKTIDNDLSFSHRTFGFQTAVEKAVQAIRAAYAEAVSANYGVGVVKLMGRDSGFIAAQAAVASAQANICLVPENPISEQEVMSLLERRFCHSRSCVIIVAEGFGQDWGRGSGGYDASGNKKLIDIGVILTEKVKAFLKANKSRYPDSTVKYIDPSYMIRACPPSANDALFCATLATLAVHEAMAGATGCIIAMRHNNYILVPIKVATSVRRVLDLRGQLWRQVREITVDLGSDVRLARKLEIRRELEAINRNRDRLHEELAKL
#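 1.25 nM PFK with 0.5 mM F6P and 0.1 mM ATP in 0.1 M TEA pH 8.0, 5 mM MgCl2, incubated 45 min at room temperature; ADP measured by ADP-Glo luminescence; compounds titrated up to 57 uM.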
# Tb PGK inh = blocks T. brucei phosphoglycerate kinase; P07378; PGK/GAPDH coupled, Kinase-Glo luminescence, 60 min; Potency, µM (doses to about 57.5 µM), for inactives: at the top dose activity change, negative = inhibition, hits mostly inhibitors; actives 0.043% (n = 380,000); also: potency is read from the fitted curve at half-maximal effect; nearly all actives have a fitted effect of over 60% in size
#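 Recombinant glycosomal PGK reaction used 1,3-bisphosphoglycerate generated in-well by GAPDH (100nM final) in 100mM TEA pH 7.6, 5mM MgCl2, 0.01% Tween-20. After 60 minutes at room temperature, ATP was read by Kinase-Glo Plus luminescence end-point.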
# PI5P4K alpha inh = inhibitors of human PI5P4K alpha. actives 1.2% (n = 330,000). max response, %. AID 652105. P48426. PI5P4Kalpha enzyme, ADP-Glo luminescence, 60 min; active compounds read low; active = max response of -50% or lower; inconclusive = between -30% and -50%; inactive = -30% or higher; also: value at the top dose of about 77 µM
#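 Compounds were pin-transferred onto PI5P4Kalpha and substrate in HEPES pH 7.4 buffer with EGTA, CHAPS and 5% DMSO. ATP (5 microM final) started the reaction, which ran 60 minutes at room temperature before ADP-Glo detection.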
# Pin1 inh = blocks the human prolyl isomerase Pin1. Q13526. Pin1 FP peptide displacement, HiFluor488, 10 min. Potency, µM (top dose mostly 115 µM), inactives show top-dose activity, negative = inhibition, usual class: inhibitors. actives 0.009% (n = 390,000); active = well fitted inhibition curve with a large enough effect in the polarisation, with a control signal flat, not every such curve was filed as active; inconclusive = small, poorly fitted or top-dose-only effect, or effect the other way, or a change in a side signal; inactive = no such curve, though single readings can be large or run the other way; the % refers to the polarisation; also: potency is read from the fitted curve at half-maximal effect
# Target sequence (Q13526 whole entry, looked up): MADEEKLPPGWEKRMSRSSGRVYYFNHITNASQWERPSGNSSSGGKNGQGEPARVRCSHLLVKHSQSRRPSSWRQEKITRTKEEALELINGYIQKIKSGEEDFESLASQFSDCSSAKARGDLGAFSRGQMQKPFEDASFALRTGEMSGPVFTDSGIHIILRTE
# * hit, by the source's call; i = inactive; ? = inconclusive; / = no result shown; [ ] = another dose, or the depositor's remark. This is one part of a sample in which hits are shown more often than they occur. Unless noted, calls follow the shape of the dose curve; as a rule, active = well fitted curve in the direction sought with a large enough effect; inconclusive = small, poorly fitted or top-dose-only effect, or another doubt; inactive = no such curve, though single readings can be large; an effect the other way counts as inactive or inconclusive. Unless noted, % is scaled to controls: 0 for no effect and ±100 for the full control effect.
SMILES,PI4K2A block,Tb PFK inh,Tb PGK inh,PI5P4K alpha inh,Pin1 inh
C=CCOc1ccc(Br)cc1/C=C1/SC(=Nc2ccc(C(=O)O)cc2)NC1=O,0,-2%,?,-72*,60%
COc1ccc(Br)cc1/C=N/N1C(=O)CSC1=S,-4,0%,7%,?,40%
CCn1c2ccccc2c2cc(/C=N/n3c(-c4cc(C)[nH]n4)n[nH]c3=S)ccc21,-1,-23%,-1%,-60*,6%
COc1ccc(OC)c(-c2csc(NC(=O)COC(=O)C3CCC3)n2)c1,-8,-2%,i,6,-3%
O=C1NN(c2ccccc2)C(=O)/C1=C\c1coc2ccc(O)cc2c1=O,?,9%,-14%,-68*,?
CC(Nc1ccccc1CO)C(=O)Nc1cccc(Cl)c1Cl (stereo unspecified),0,1%,i,9,-1%
CCOC(=O)C1C2C=CC3(CN(Cc4ccco4)C(=O)C13)O2 (stereo unspecified),1,-1%,-3%,-11,0%
O=C1/C(=C/c2ccccc2O)SC(=S)N1Cc1cccnc1,12,-3%,2%,-51*,9%
C#CCOCCOCCOCCNc1nc(N2CCN(C(=O)CCCCCCCCCCNC(=O)Cn3cc(C[C@@H](C)O)nn3)CC2)nc(N2CCN(C(=O)CCCCCCCCCCNC(=O)[C@@H]([C@H](C)CC)n3cc(CCCCCN)nn3)CC2)n1,0,-3%,-1%,?,20%
O=C(Nc1ccc(Cl)cc1)Nc1nnc(-c2ccncc2)s1,6,6%,7%,-10,9%
COC(=O)c1cc(OC)nc2c1c(=O)n(C)c(=O)n2C,-3,-1%,-1%,-4,-7%
CC(C)C[C@@H](CNCC(=O)[C@H](Cc1c[nH]c2ccccc12)NC(=O)c1[nH]cnc1C(=O)N[C@@H](C)CN)NC(=O)c1nc[nH]c1C(=O)N[C@@H](CC(=O)O)C(=O)O,-2,/,6%,-62*,0%
O=C(Nc1cccc(NC(=O)c2ccccc2[N+](=O)[O-])n1)c1ccccc1[N+](=O)[O-],-2,0%,0%,-55*,-6%
Cc1ccc(C2(c3noc(CN4CCOCC4)n3)CCCC2)cc1,1,-2%,2%,-1,0%
O=C1/C(=C\c2cccc([N+](=O)[O-])c2O)SC(=S)N1Cc1ccccc1,-10,?,?,-90*,/
COc1ccccc1CNC(=O)CSC1=NCCS1,-4,-15%,-3%,2,-5%
CCCc1cc2c(=O)c(-c3nc4ccccc4s3)c(COCC(=O)O)oc2cc1O,-4,3%,0%,-74*,38%
COc1ccc(C2/C(=C(/O)c3ccccc3)C(=O)C(=O)N2c2ccccn2)cc1 (stereo unspecified),0,1%,i,5,0%
CCc1ccc(CNC(=O)CCCn2ccc3cc(S(=O)(=O)N4CCCC4)ccc32)cc1,2,/,-1%,/,11%
CCCCn1c(SCC(=O)c2ccc(OC)cc2OC)nc2cc(S(N)(=O)=O)ccc21,-16,-14%,0%,-54*,?
COC1=CC(=O)c2ccccc2C1=O,-16,0%,-7%,4,-3%
COc1ccc(S(=O)(=O)N2CCC(C(N)=O)(N3CCCCC3)CC2)cc1,0,-2%,1%,0,0%
CCCC(c1nnnn1Cc1ccccc1)N1CCC(C(N)=O)CC1 (stereo unspecified),3,0%,-1%,5,-3%
C#CCOCCOCCOCCNc1nc(N2CCN(C(=O)C(Cc3cc4ccccc4[nH]3)n3cc(C(N)C(C)CC)nn3)CC2)nc(N2CCN(C(=O)C(Cc3cc4ccccc4[nH]3)n3cc(C(N)C(C)CC)nn3)CC2)n1 (stereo unspecified),-6,1%,i,-52*,39%
C=CCn1c(SCc2nc3sc(C(=O)O)c(C)c3c(=O)[nH]2)nnc1-c1ccccc1,-2,0%,-12%,-67*,-1%
SMILES,PI4K2A block,Tb PFK inh,Tb PGK inh,PI5P4K alpha inh,Pin1 inh
O=C(O)CN1C(=O)/C(=C\c2cc(Br)ccc2OCc2ccccc2Cl)SC1=S,1,-22%,-13%,0,/
CN(C)c1ccc(C(=O)OCc2ccccc2)cc1,2,0%,-6%,12,1%
O=C1CSC(=S)N1/N=C/c1cc(Br)c(O)c(Br)c1,-13,17%,?,-106*,?
CC(C)N(C(=O)Nc1ccc2nsnc2c1)C(C)C,-68*,-31%,-26%,?,/
CCOC(=O)c1c(C)[nH]c(N=Nc2ccc(C)cc2)c1C,-3,-3%,/,/,-11%
CCN(CC)c1ccc(C(=C2C=CC(=[N+](CC)CC)C=C2)c2ccccc2)cc1,-8,/,i,-30,-6%
O=C1NNC(c2ccccc2)=N/C1=C\c1ccccc1Cl,-26,-18%,-4%,-3,-6%
O=S(=O)(NC1=NCCCCC1)c1ccc(F)cc1F,-5,?,4%,1,-1%
Cc1cccc(CNC(=O)CCCn2c(=O)c3cccn3c3ccc(F)cc32)c1,2,/,i,/,-2%
COc1ccccc1C=C1SC(=S)NC1=O,-6,/,-8%,-72*,?
CCn1c(NCc2cc(OC)ccc2OC)nc2ccccc21,5,-6%,6%,1,4%
Cc1ccc(C2CC(=O)N3CN(c4ccc(Br)cc4)CSC3=C2C#N)o1 (stereo unspecified),-2,0%,-7%,/,1%
O=C(CSc1ccc(-c2cccnc2)nn1)N1CCCc2ccccc21,/,-1%,/,/,/
COc1ccc2[nH]c(=O)c(CN(C3CCCCC3)C(c3nnnn3Cc3ccco3)C(C)C)cc2c1 (stereo unspecified),-10,3%,-1%,-67*,?
Clc1cccc(Cc2c(-c3ccco3)nc3ccc(Cl)cn23)c1,-26,/,/,-65*,/
COc1ccccc1NC(=O)c1nc[nH]c1C(=O)Nc1ccccc1OC,1,-3%,-9%,-3,-3%
O=C1C2=C(NC(=S)NC2c2ccc(Cl)cc2)NC(c2ccc(Cl)cc2)N1c1ccc(Cl)cc1 (stereo unspecified),-8,1%,3%,-52*,10%
O=C1C=CC(=O)C(CNc2ccc(C(=O)OCc3ccccc3)cc2)=C1,-11,/,-9%,-77*,-10%
Cc1nc2ccccc2c(=O)n1/N=C/c1ccc(O)c(O)c1O,-30,-12%,0%,-86*,?
O=C(NCc1nc2ccccc2[nH]1)c1ccc(S(=O)(=O)N2CCOCC2)cc1,-11,-3%,22µM*,5,1%
Cc1cc(NC(=O)c2ccc([N+](=O)[O-])cc2Cl)no1,1,1%,0%,1,-9%
CC[C@]1(C(=O)OC)[C@H]2C(=O)N(Cc3ccccc3)C(=O)[C@H]2[C@H]2CN(C)C(=NC)N21,-3,0%,-8%,-4,-3%
O=c1cc(CSc2n[nH]c(=O)n2C2CC2)c2ccc(O)cc2o1,-2,-2%,-4%,0,5%
Cc1oc(C)c2c(=O)ccc3c(c12)OC(N)=C(C#N)C3c1ccccc1 (stereo unspecified),-15,-4%,-4%,?,?
COC(=O)c1cc(C(=O)OC)n(Cc2ccc(Cl)cc2Cl)n1,-3,-7%,i,/,4%
C=CCOc1ccc(/C=C2\SC(=S)N(NS(=O)(=O)c3ccc(C)cc3)C2=O)cc1,-4,0%,-22%,-55*,/
CCOC(=O)N1CCc2c(sc3[nH]c(=S)[nH]c(=S)c23)C1,3,5%,11%,-67*,-1%
